# Measured values from the supplement of paper PMC11417369.
# ± gives the standard deviation of the averaged measurements. In all, about 25,000 sequences were measured (“ln(normalized median fluorescence intensity)”: median about 8.6, highest 2% from about 10 on). The list comes from a sample in which the highest values are over-represented; it also holds similar and randomly drawn sequences.
# Test system: PfAP2-EXP AP2 domain (GST-tagged)
# Test: gcPBM binding intensity (ln(normalized median fluorescence intensity)); higher = stronger DNA binding
# Summary of the method: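 In this array assay, P. falciparum DNA-binding domains with a GST tag, expressed in E. coli, were applied for 1 h to primer-extended double-stranded 36-bp intergenic genomic probes and negative controls on an Agilent 4 × 180k array. Bound protein was visualised with Alexa488 anti-GST antibody at 488 nm. Binding intensity is the highest Masliner-normalised natural-log median intensity across replicate spots of either probe orientation.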
row,Sequence,gcPBM binding intensity (ln)
1,TGATAATTTCATTTTGCATGTGACAATACAAGATGT [TGCATGCA_site203],8.59 ± 0.18
2,CAAAAATAATAGAATACATGCAAAAATAAATGTATA [TGCATGCA_site196],9 ± 0.071
3,TATTTAATTACATGAACACACATTATGTATTTTTAA [CACACA_site2962],8.3 ± 0.3
4,AATTAGATTTACTGAAGTACTTAATTTATTTTATTA [XGTACX_site3407],8.85 ± 0.34
5,AAAACATACATATATACACACATATATATATATATA [CACACA_site1852],10.2 ± 0.23
6,TACAATTGTAAAGGCGCACACATATATATATATATA [CACACA_site1392],10.3 ± 0.59
7,ATTATATAATAATGCATGCACCTTATTTTCATTTCA [GTGCAC_site9922],9.99 ± 0.19
8,ATATATATATATATAGTGCATAAAATAAGTTTCTAA,10.2 ± 0.28
9,ATATATATATATATGTGTACATATTTTTTTGAAGTG [XGTACX_site248],10.1 ± 0.29
10,GATTTATATTTTAAAAGTACAAGTTAAAATAAAAGT [XGTACX_site7059],8.74 ± 0.33
11,TTAAAAAAATATAATACACACCAAAAATATGCACAT [CACACA_site5209],8.85 ± 0.35
12,TACAGATATAAACACACACACATATATATATATATA [CACACA_site4846],10.2 ± 0.48
13,TAATATTAATCCTAGTGTACATTAATTTATATGTAT [XGTACX_site3583],8.51 ± 0.45
14,AATTATGGGGAAAAGACACACATATATATATATATA [CACACA_site2589],10.3 ± 0.31
15,CATATTAGGACAAAGTGTACATATATATATATATAT [XGTACX_site1172],10.3 ± 0.27
16,TATATTTATAGGTACACACACACATATAAATAAATA [CACACA_site6345],8.65 ± 0.37
17,TTGTGTTCTTATTTTTACACCGAAAAATATTAAAAG [CACACA_negctrl_site535],8.55 ± 0.29
18,CATCCAAAAATATTATGTACTAAATTTGGATGTATT [XGTACX_site3954],8.48 ± 0.47
19,GAATATTCACATACTTGTACATATATATATATATAT [XGTACX_site7302],10.2 ± 0.68
20,CACCCACACCAACACACACACATATATAATATATAT [CACACA_site595],8.81 ± 0.39
21,GAATAAAAAATATATGTGCACATATAAACTTAAAAT [GTGCAC_site9554],8.9 ± 0.3
22,AAAAAAAAATTAAAAACACACATATATATATATATA [CACACA_site1580],10.2 ± 0.39

row,Sequence,gcPBM binding intensity (ln)
1,ATATATGGAAAGAGTAGTACTATTATAGGGGTGTTA [XGTACX_site6785],8.95 ± 0.64
2,TATACATATTTCTATTGTACATAAACTAAATCTTCA [XGTACX_site28],8.27 ± 0.49
3,TAATTTCTTTAGGGGGTGCTTTTATAGTTTTTATTA,10.4 ± 0.54
4,TCAAAAAAGACACACCGTACATACTATTTGGACAGG [XGTACX_site7699],8.51 ± 0.36
5,AATGTACAAATACGTACACACATATATATATATATA [CACACA_site1542],10.1 ± 0.42
6,TTTAAGATTTTGTAATGTACATATATACATATATAT [XGTACX_site399],8.45 ± 0.33
7,TATTTATATTTATATACACACATACATATTTATATT [CACACA_site6535],8.41 ± 0.33
8,CTGTATTCATAATTCACACAAATGGTTTATATGAAT [CACACA_site4315],8.5 ± 0.31
9,TAAAAAATAAATATATGTACATATTTATTTTTTTTT [XGTACX_site850],8.21 ± 0.35
10,AAAATAAAATTAGTTGCATGCAACTTAAACAGAAAT [TGCATGCA_site860],10.3 ± 0.35
11,ATTCTACACAGACATACACACATATATATATATATA [CACACA_site5826],10.2 ± 0.4
12,CTTTAAGTTATATGAAGTACAATTTAAAAAAATGAA [XGTACX_site358],8.41 ± 0.38
13,ATTTTTTTCTTTTCTTTTTTCTTTTTTTTTTTTGGT [CACACA_negctrl_site1146],8.35 ± 0.61
14,AGTAGTCTGGAGAAGAGTACACAGTATCTGGTAGCT [XGTACX_site2042],8.48 ± 0.47
15,GGCATACACGAACACACACACACACGCACATATATA [CACACA_site6426],8.96 ± 0.52
16,CATATTATTATTTTGGTGCATACTTATATATATTTT,8.75 ± 0.31
17,GCATAAATTATCATAACATAAATATAAAAATATAAT [GTGCAC_negctrl_site55],8.36 ± 0.37
18,AATATATAGAGAGATATGCACACTGTATGAATGCAC [CACACA_site2677],8.58 ± 0.014
19,GGATACGCTTTTGTACCACTCCCCCTTTTGGGAATA [CACACA_negctrl_site1363],8.88 ± 0.33
20,ATTACAAAAAAAAAAAAAAAAAAAAAAAAAAAAAAA [CACACA_negctrl_site448],7.95 ± 0.33
21,CACCCACCCACATACACACACATACACATATATATA [CACACA_site1722],9.3 ± 0.45
22,ACCCTATATGTAACTACACACCGCATATTGTTTACT [CACACA_site3071],9.19 ± 0.43
